The target in assay [1] is Platelet-derived growth factor receptor beta (Homo sapiens) (UniProt P09619). Particulars: at 1 µM.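 Also: each value is a mean percent inhibition.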
Assay [2] deals with Tyrosine-protein kinase FRK (Homo sapiens) (UniProt P42685). Particulars: at 0.1 µM.
Assay [3] has the same target. Particulars: at 1 µM.
For assay [4], the target named is Protein-tyrosine kinase 2-beta (Homo sapiens) (UniProt Q14289). Particulars: at 0.1 µM.
Assay [5] has the same target. The note with it: at 1 µM.
The target of assay [6] is Proto-oncogene tyrosine-protein kinase receptor Ret (Homo sapiens) (UniProt P07949). Particulars: at 0.1 µM.
For assay [7] the target is unchanged. The note with it: at 1 µM.
Assay [8] deals with Proto-oncogene tyrosine-protein kinase receptor Ret (Homo sapiens), P07949 [V804L]. The note with it: at 0.1 µM.
Assay [9] has the same test system. Particulars: at 1 µM.
For assay [10], the system named is Proto-oncogene tyrosine-protein kinase receptor Ret (Homo sapiens), P07949 [Y791F]. Particulars: at 0.1 µM.

For orientation: inhibition means the relative decrease from the control value, in per cent.

Chain of Platelet-derived growth factor receptor beta (Homo sapiens) (P09619 whole entry): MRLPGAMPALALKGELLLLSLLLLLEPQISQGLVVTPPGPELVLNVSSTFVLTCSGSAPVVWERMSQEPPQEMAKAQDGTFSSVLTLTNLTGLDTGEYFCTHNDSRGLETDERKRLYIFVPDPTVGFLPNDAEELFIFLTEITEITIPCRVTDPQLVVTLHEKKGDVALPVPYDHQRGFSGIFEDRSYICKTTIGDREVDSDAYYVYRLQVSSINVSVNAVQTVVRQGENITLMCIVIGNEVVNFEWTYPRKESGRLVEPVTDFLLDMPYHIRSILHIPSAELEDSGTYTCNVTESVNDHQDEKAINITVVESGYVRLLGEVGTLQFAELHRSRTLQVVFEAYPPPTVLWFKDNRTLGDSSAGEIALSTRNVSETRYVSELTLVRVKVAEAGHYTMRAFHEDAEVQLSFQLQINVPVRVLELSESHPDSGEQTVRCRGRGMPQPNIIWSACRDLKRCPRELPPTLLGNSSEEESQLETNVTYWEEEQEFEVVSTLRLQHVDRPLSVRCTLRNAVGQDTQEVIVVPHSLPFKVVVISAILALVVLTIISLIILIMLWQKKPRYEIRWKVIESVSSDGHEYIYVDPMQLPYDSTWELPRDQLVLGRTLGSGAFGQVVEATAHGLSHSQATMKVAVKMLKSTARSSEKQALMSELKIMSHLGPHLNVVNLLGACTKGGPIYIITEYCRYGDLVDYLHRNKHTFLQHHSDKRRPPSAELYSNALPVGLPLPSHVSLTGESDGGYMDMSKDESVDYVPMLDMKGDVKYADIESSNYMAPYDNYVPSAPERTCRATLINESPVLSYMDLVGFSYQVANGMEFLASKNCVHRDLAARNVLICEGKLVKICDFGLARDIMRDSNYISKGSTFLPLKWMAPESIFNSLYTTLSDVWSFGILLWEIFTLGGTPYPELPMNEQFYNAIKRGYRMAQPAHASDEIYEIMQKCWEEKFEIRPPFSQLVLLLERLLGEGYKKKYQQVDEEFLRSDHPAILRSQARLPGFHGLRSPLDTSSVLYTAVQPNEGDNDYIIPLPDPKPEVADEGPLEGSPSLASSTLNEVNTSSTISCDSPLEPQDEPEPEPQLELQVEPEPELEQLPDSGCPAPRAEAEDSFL
Chain of Proto-oncogene tyrosine-protein kinase receptor Ret (Homo sapiens), P07949 [Y791F] (P07949 whole entry Y791F): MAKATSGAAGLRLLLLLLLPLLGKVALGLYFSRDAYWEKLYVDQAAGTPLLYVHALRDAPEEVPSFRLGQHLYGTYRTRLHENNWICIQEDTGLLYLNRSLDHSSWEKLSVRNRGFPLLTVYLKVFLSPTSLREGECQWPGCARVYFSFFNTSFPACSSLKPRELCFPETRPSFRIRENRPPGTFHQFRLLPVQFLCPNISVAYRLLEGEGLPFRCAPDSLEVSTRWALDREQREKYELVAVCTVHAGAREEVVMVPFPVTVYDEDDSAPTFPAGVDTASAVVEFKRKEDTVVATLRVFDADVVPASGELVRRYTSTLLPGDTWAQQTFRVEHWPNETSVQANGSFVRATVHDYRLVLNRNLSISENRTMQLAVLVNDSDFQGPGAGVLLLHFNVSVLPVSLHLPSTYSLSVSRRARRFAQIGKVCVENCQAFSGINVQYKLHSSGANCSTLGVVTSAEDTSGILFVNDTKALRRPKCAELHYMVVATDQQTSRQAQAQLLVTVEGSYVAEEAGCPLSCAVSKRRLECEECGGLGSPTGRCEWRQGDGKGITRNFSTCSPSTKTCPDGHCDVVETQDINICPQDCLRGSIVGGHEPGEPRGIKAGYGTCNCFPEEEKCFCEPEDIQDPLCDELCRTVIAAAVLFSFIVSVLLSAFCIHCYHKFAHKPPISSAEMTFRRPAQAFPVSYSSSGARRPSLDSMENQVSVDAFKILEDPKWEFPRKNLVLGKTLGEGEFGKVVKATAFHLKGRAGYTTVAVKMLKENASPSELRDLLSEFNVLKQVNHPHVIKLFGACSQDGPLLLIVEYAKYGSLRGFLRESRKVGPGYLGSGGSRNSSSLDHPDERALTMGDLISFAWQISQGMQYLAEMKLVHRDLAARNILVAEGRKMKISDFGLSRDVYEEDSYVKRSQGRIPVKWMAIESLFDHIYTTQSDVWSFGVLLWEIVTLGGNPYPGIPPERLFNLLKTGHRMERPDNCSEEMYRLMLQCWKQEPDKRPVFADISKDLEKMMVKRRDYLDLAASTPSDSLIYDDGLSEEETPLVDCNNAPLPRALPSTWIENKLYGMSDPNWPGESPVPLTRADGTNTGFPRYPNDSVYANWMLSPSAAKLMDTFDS
Chain of Proto-oncogene tyrosine-protein kinase receptor Ret (Homo sapiens) (P07949 whole entry): as the sequence (P07949 whole entry Y791F) above, with F791Y counted along it
Chain of Protein-tyrosine kinase 2-beta (Homo sapiens) (Q14289 whole entry, looked up): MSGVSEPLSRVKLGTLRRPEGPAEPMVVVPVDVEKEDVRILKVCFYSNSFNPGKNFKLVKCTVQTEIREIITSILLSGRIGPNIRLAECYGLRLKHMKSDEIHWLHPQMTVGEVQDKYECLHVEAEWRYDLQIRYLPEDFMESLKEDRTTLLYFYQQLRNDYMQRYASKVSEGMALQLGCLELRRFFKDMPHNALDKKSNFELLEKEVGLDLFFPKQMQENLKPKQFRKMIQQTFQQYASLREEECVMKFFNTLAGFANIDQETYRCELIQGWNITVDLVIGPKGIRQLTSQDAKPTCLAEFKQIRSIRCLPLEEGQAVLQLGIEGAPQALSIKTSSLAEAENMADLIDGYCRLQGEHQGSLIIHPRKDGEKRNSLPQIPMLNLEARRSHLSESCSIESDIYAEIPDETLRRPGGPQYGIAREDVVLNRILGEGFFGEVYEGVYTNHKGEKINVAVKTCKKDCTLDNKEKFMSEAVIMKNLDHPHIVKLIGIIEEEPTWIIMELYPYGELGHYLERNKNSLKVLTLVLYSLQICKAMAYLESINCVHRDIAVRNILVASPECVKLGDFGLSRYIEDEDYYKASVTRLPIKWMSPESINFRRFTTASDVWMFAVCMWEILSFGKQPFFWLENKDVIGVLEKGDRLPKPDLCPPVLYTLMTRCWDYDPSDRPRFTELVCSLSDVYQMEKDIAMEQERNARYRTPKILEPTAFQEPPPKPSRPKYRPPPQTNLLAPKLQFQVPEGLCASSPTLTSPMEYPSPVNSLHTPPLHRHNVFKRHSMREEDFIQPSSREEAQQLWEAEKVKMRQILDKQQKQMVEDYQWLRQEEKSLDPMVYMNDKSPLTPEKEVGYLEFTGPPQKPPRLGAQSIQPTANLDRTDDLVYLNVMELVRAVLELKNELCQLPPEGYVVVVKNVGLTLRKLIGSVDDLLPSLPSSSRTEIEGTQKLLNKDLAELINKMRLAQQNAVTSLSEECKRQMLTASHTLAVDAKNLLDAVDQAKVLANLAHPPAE
Chain of Proto-oncogene tyrosine-protein kinase receptor Ret (Homo sapiens), P07949 [V804L] (P07949 whole entry V804L): as the sequence (P07949 whole entry Y791F) above, with F791Y, V804L counted along it
Chain of Tyrosine-protein kinase FRK (Homo sapiens) (P42685 whole entry): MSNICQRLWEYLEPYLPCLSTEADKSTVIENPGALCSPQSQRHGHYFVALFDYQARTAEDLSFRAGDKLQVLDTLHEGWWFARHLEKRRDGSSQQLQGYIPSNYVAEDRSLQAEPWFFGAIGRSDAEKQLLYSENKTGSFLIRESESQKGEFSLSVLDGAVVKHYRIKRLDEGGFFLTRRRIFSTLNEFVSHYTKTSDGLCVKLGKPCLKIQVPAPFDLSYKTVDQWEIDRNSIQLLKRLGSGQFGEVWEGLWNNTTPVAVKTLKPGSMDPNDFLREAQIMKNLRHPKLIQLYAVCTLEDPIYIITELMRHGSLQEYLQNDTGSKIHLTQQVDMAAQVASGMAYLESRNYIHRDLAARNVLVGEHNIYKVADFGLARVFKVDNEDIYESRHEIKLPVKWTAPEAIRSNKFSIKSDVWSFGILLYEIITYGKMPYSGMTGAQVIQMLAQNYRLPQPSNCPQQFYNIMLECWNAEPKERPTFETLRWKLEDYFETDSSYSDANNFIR

For `Fc1cccc(COc2ccc(Nc3ncnc4sc(-c5cccs5)cc34)cc2Cl)c1`, the inhibition in assay [1] is 4.24%; in [2], 1.12%; in assay [3], 2.35%; in assay [4] it was -5.04%; in assay [5], 3.37%; in assay [6], 3.97%. Besides, the inhibition turned out to be 0.68% in assay [7], 0.76% in [8], 2.26% in assay [9] and 1.05% in [10].
Take `c1cnn2ncc(-c3ccnc(Nc4ccc5c(c4)OCCO5)n3)c2c1`: the inhibition in assay [1] amounted to 67.3%; in [2] it was 1.69%; in [3] it was 3.19%; in assay [4], 32.6%; in assay [5], 84.6%; in assay [6] it was 5.62%. Besides, the inhibition in [7] stood at 21.9%; in assay [8], 5.79%; in [9], 22%; in assay [10], 4.73%.
As to `O=C1NC(=O)C(c2ccc(Cl)cc2)=C1Nc1ccc(Cl)c(C(=O)O)c1`, the inhibition in assay [1] was 6.67%; in assay [2] it was -0.84%; in [3], 0.85%; in [4] it was -2.28%; in assay [5], 3.24%; in [6], 3.14%. Further, the inhibition in [7] is 2.98%; in [8] it was 0.34%; in assay [9], -0.69%; in assay [10], 0.25%.
Regarding `CCn1c(-c2nonc2N)nc2c(C#CC(C)(C)O)nc(OC[C@@H](N)c3ccccc3)cc21`, the inhibition in assay [1] is 50.8%; in assay [2], 1.13%; in assay [3] it was 1.5%; in assay [4] it was -0.92%; in assay [5], 9.22%; in [6], 7.49%. Moreover, the inhibition in [7] is 41.1%; in assay [8] it was 2.03%; in assay [9], 14.4%; in [10], 10.7%.
Turning to `O=C1NC(=O)C(c2cccc(Cl)c2)=C1Nc1ccc(O)c(Cl)c1`, the inhibition in assay [1] is 11.5%; in assay [2], -0.47%; in assay [3] it was 1.74%; in assay [4], 1%; in assay [5], 9.11%; in assay [6] it was 3.31%. The inhibition in assay [7] was 7.66%; in assay [8], -0.49%; in assay [9], 0.64%; in assay [10], 2.27%.
As to `CCCN1CCC=C(c2ccc(Nc3nc(Nc4ccccc4C(N)=O)c4cc[nH]c4n3)c(C)c2)C1`, the inhibition in assay [1] turned out to be 37.2%; in assay [2] it was 1.94%; in assay [3] it was 4.17%; in assay [4], 78%; in assay [5] it was 94.9%; in [6], 5.97%. Also, the inhibition in [7] was determined as 24.3%; in assay [8], 18.6%; in assay [9] it was 58.3%; in assay [10], 9.36%.
In the case of `CCn1c(-c2nonc2N)nc2cncc(C(=O)N3CCNCC3)c21`, the inhibition in [1] amounted to 4.8%; in assay [2], 3.81%; in [3] it was 4.59%; in assay [4] it was 4.67%; in [5], 9.07%; in assay [6], 4.73%. Moreover, the inhibition in assay [7] came out at 6.87%; in assay [8], 3.5%; in [9], 6.04%; in assay [10], 5.85%.
With `Fc1cccc(COc2ccc(Nc3ncnc4cc(-c5ccc[nH]5)sc34)cc2Cl)c1`, the inhibition in assay [1] was found to be 8.52%; in assay [2], 2.14%; in assay [3] it was 2.25%; in assay [4], 7.86%; in assay [5], 11.5%; in assay [6], 9%. Besides, the inhibition in assay [7] was 11.5%; in assay [8] it was 3.25%; in [9], 8.38%; in assay [10], 7.54%.
For the compound `Cc1nnc(-c2ccc(C)c(-c3ccc(C(=O)Nc4cccc(C#N)c4)cc3)c2)o1`, the inhibition worked out at 10.9% in [1]; 2.05% in assay [2]; 2.02% in assay [3]; 4.97% in assay [4]; 6.48% in [5]; 7.9% in assay [6]. Further, the inhibition in assay [7] came to 12.9%; in assay [8], 4.42%; in assay [9] it was 8.03%; in assay [10], 4.58%.
`COc1ccc(-c2nn3ncccc3c2-c2ccnc(Nc3ccc(Cl)c(C(F)(F)F)c3)n2)cc1`: the inhibition in assay [1] came to 5.76%; in [2], 1.65%; in [3] it was 0.79%; in assay [4] it was 5.54%; in assay [5] it was 10.5%; in assay [6] it was 2.17%. Further, the inhibition in assay [7] is -0.91%; in assay [8], 2.33%; in assay [9], 6.71%; in assay [10], 2.51%.
Consider `CS(=O)(=O)CCNCc1ccc(-c2ccc3ncnc(Nc4ccc(OCc5ccccc5)c(Cl)c4)c3c2)o1`, for which the inhibition turned out to be 5.7% in [1]; 0.96% in [2]; 2.22% in assay [3]; 5.42% in [4]; 5.81% in assay [5]; 4.78% in assay [6]. For the same compound, the inhibition in assay [7] was 9.58%; in assay [8], 9.04%; in [9], 12.4%; in assay [10], 10.2%.
On to `COc1cc2ncn(-c3cc(O[C@H](C)c4ccccc4Cl)c(C(N)=O)s3)c2cc1OC`, for which the inhibition in assay [1] worked out at 95.3%; in assay [2] it was 2.17%; in assay [3], 2.07%; in [4], 10.3%; in assay [5], 32.2%; in [6], 18.2%. In addition, the inhibition in assay [7] was determined as 51.8%; in [8], 19.5%; in [9] it was 54.8%; in assay [10] it was 20.7%.
Regarding `CS(=O)(=O)CCNCc1nc(-c2ccc3ncnc(Nc4ccc(F)c(Cl)c4)c3c2)cs1`, the inhibition in assay [1] is 9.07%; in assay [2] it was -0.58%; in [3] it was 2.43%; in [4], -0.72%; in assay [5], 1.64%; in assay [6], 4.76%. Moreover, the inhibition in [7] was found to be 13.1%; in assay [8], 5.1%; in assay [9], 11%; in [10], 7.75%.
On to `Cc1ccc(C(=O)NC2CCCCC2)cc1-c1ccc(C(=O)NCC2CC2)cc1`, for which the inhibition is 9.04% in assay [1]; 0.19% in assay [2]; 0.68% in [3]; 3.32% in [4]; 9.58% in [5]; 5.5% in [6]. Moreover, the inhibition in assay [7] was found to be 7.84%; in assay [8], 5.44%; in assay [9] it was 4.79%; in assay [10] it was 10.8%.
Consider `Nc1nc(-c2ccccn2)c(-c2ccc3ncccc3n2)s1`, for which the inhibition stood at 7.71% in [1]; 2.13% in [2]; 1.57% in assay [3]; 8.82% in assay [4]; 12.2% in assay [5]; 1.19% in assay [6]. Also, the inhibition in [7] is 4.76%; in assay [8] it was 1.3%; in assay [9], 5.95%; in assay [10], 2.3%.
Regarding `COc1ccc(-c2ccncc2)cc1C(N)=O`, the inhibition was determined as 11.4% in assay [1]; 4.92% in assay [2]; 5.68% in [3]; 5.98% in [4]; 11.3% in assay [5]; 3.52% in [6]. Further, the inhibition in assay [7] worked out at 6.29%; in [8], 2.72%; in assay [9] it was 9.41%; in [10], 4.39%.
In the case of `NCc1ccc(-c2nc(-c3ccc(Cl)c(O)c3)c(-c3ccncc3)[nH]2)cc1`, the inhibition in assay [1] is 31%; in assay [2], 5.22%; in [3] it was 35.3%; in assay [4], 3.97%; in [5], -0.14%; in assay [6], 47.6%. Moreover, the inhibition in assay [7] is 76.6%; in assay [8], 1.17%; in [9], 7.47%; in assay [10], 39.5%.
